Molecules are shown by their SMILES. Unmarked numbers belong to inactive results.

In this assay the test system is Toxoplasma gondii RH 2F1 tachyzoites (intracellular in HFF). Kind of assay: parasite survival relative to DMSO control; higher = less antiparasitic activity, active = 20 or less. The settings on record: 1 µM; 72 h. A digest of the protocol: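 Parasite survival was taken as the CPRG signal relative to DMSO-treated infected wells, given as a percentage. To obtain it, HFF cells (5 × 10^3 cells/well, 96-well plates) were infected for 3 h in D2 medium with 5 × 10^3 β-galactosidase-expressing Toxoplasma gondii RH-2F1 tachyzoites, then exposed to compound at 1 μM for 72 h at 37°C in 5% CO2. Absorbance at 570 nm was measured 30 min after CPRG was added to lysed cells, and 2 or more biological replicates were run.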
As for `CCCCCCCCCN1C[C@@H](O)[C@H](O)[C@@H](O)[C@@H]1CO`, the parasite survival was 56.8%.
The figure for `CCc1oc2ccccc2c1C(=O)c1ccc(O)cc1` is 29.1%; for `CC(C)c1cc2c(cc1S(=O)(=O)O)[C@@]1(C)CCC[C@@](C)(C(=O)O)[C@@H]1CC2` it is 74.6%; for `CS(=O)(=O)c1ccc(Oc2ccc(Cl)cc2)cc1` it is 54.5%.
The value for `C[C@@]1(O)[C@H](O)[C@@H](CO)O[C@H]1n1ccc2c(N)ncnc21` was 58.6%.
Regarding `CNC(=O)C1O[C@@H](n2cnc3c(NCc4cccc(I)c4)nc(Cl)nc32)[C@H](O)[C@@H]1O` (stereo not given in full), the parasite survival was 68.3%.
Regarding `C[C@H](NC(CC(=O)c1ccccc1C(F)(F)F)C(=O)O)c1ccccc1` (stereo not given in full), the parasite survival was 63%.
In the case of `O=C(Nc1ccc(N2CCN(C(=O)c3ccccc3)CC2)cc1)c1ccc2c(c1)OCO2`, the parasite survival was 46.9%.
`O=C(O)CCNC(=O)c1ccccc1`: the parasite survival was 50.8%.
The figure for `N#C/C(=C1/SC[C@H](c2ccc(Cl)cc2Cl)S1)n1ccnc1` is 41.2%; for `OB1OCc2cc(Cl)ccc21` it is 57.2%.
The value for `O=[N+]([O-])c1ccc2c(CCc3c[nH]c4ccccc34)c[nH]c2c1` was 43.3%; that for `CCOC(=O)Nc1cc(NC(C)CC(C)CN(CC)CC)c2nc(-c3ccccc3)c(-c3ccccc3)nc2n1` (stereo not given) was 7.01% (active).
Regarding `COc1ccc2cc3[n+](cc2c1OCCN(CCn1cncn1)Cc1ccc(F)cc1F)CCc1cc2c(cc1-3)OCO2`, the parasite survival was 47.3%.
As to `O=c1cc(Nc2ccc3ccccc3c2)[nH]c(=O)[nH]1`, the parasite survival is 53.3%.

These data come from the supplement of paper PMC10941209.
